# From PubChem BioAssay (Tox21)
# Where “and” joins values, the source holds several entries; their conditions need not be identical. Equal entries are not always repeated. Records with an inconclusive call do not appear. A call without a number means that no potency is given here. More than one record can exist for a structure, and the calls need not agree. Calls of active or inactive are those of the source. The call rests on the fitted dose curve.
# Test: qHTS assay to identify small molecule antagonists of the sonic hedgehog signaling (Shh) pathway (AID 1259369); further: nearly all actives have a fitted effect of over 45% in size
# Details: NIH/3T3 Gli1-Luc reporter, Shh antagonist, luminescence 24 h; series mostly up to 92.4 µM; activity change, negative = inhibition: at the top concentration
# Source text: U.S. Tox21 Program National Center for Advancing Translational Sciences [NCATS] NIH Chemical Genomics Center [NCGC] U.S. Environmental Protection Agency [EPA] National Institutes of Environmental Health Sciences [NIEHS] National Toxicology Program [NTP] U.S. Food and Drug Administration [FDA] Tox21 Assay Overview: The sonic hedgehog (Shh) pathway is essential for normal embryonic development. Dysregulation of the Shh pathway can cause severe developmental defects in organs. Therefore chemicals that interfere with the pathway are potential developmental toxicants. A cell line designated 3T3Gli1-Luc (DMB/OARSA/CFSAN/FDA, Laurel, MD), a NIH/3T3 derived clone containing stably integrated Gli1-Luc reporter is used to detect chemical interference of the Shh pathway, by changes in the expression of the firefly Luc gene under the control of the Gli1 transcriptional response element. This cell line was used to screen Tox21 libraries for identifying and prioritizing the potential developmental toxicants that interfere Shh pathway. Conditioned medium-stimulated mode was used to screen for chemicals inhibiting Shh signaling.
# Tox21 Assay Protocol Summary: 3T3 Gli1-Luc cells were dispensed at 2,000 per well in 5uL of culture medium into white solid bottom 1536-well plates (Greiner Bio-One, Monroe, NC) using a Multidrop Combi (Thermo Scientific, Waltham, MA) dispenser. The assay plates were incubated at 37 C and 5% CO2 for 4hr, and then 23nL of compounds dissolved in DMSO and positive control were transferred using a Pintool station (Wako, San Diego, CA). The compound transfer was followed by the addition of 1ul conditioned medium or assay buffer using two separate tips of Flying Reagent Dispenser (FRD, Aurora Discovery, San Diego, CA). The assay plates were incubated at 37C and 5% CO2 for 24hr. For luciferase read, 4uL of Amplite Luciferase reporter gene assay reagent (AAT Bioquest, Inc. Sunnyvale, CA) was added to each well of the assay plates using FRD and incubated at room temperature for 30min. The luminescence signal was measured using a ViewLux plate reader (Perkin Elmer, Shelton, CT).
# Potency means the concentration at half of the fitted maximal effect.
Compound,Potency,"activity change, negative = inhibition"
O=C(O)CCCC[C@@H]1SC[C@@H]2NC(=O)N[C@@H]21,inactive,
c1ccc2c(c1)ccc1ccccc12,inactive,
C[C@H]1C[C@@H]2[C@H]([C@@H](O)C[C@@]3(C)[C@H]2CC[C@]3(O)C(=O)CO)[C@@]2(C)C=CC(=O)C=C12,,-26.5% [at 42.5 µM] (inactive)
O=C(Oc1ccccc1)c1ccccc1,inactive,
CCc1cccc(C)c1N,,0.664% (inactive)
O=C1CCC(N2C(=O)c3ccccc3C2=O)C(=O)N1 (stereo not given),inactive,
CCCCCC/C(C=O)=C\c1ccccc1,inactive,
CCCCC(CC)COC(=O)C(C#N)=C(c1ccccc1)c1ccccc1 (stereo not given),,-14.2% [at 42.5 µM] (inactive)
COc1ccc2cc([C@H](C)C(=O)O)ccc2c1,inactive,
CC(C)c1ccc(S(=O)(=O)O)cc1,inactive,
COCCCOc1ccnc(CS(=O)c2nc3ccccc3[nH]2)c1C (stereo not given),,20.8% [at 42.5 µM] (inactive)
CCCCCCCCCCCCCCO,inactive,
CC1=CCC2CC1C2(C)C (stereo not given),inactive,
c1ccc(OCCOc2ccccc2)cc1,inactive,
CCCCCCCCCCCCCCCO,27.5 µM (active) and inactive,
CC1CCC2CC1C2(C)C (stereo not given),inactive,
O=c1[nH]c(=O)n([C@H]2C[C@H](O)[C@@H](CO)O2)cc1Br,inactive,
O=c1[nH]nnc2ccccc12,inactive,
CN(C)CCC(c1ccccc1)c1ccccn1 (stereo not given),inactive,
COc1ccc(Nc2ccccc2)c(C)c1,,5.34% (inactive)

Compound,Potency,"activity change, negative = inhibition"
CCCCCCCCCC,,35% (inactive)
O=S(=O)(O)c1ccc2ccccc2c1,inactive,
C#CCN(C)Cc1ccccc1,inactive,
CCCCCCCC(=O)OC,inactive,
Cc1cccnc1,inactive,
ON=C1CCCCC1,inactive and 27.3 µM (active),
CCCCCCCCCCCCS,,1.22% (inactive)
CCCCCCCCCCCCc1ccccc1,inactive,
Cc1cc(C)c(C)cc1C,inactive,
CCCCN(CCCC)CCCC,inactive,
O=c1[nH]c(=O)n([C@H]2CCCO2)cc1F,inactive,
O=C(O)[C@H](O)[C@@H](O)[C@H](O)[C@H](O)CO,inactive,
OC[C@H]1O[C@@](CO)(O[C@H]2O[C@H](CO)[C@@H](O)[C@H](O)[C@H]2O)[C@@H](O)[C@@H]1O,inactive,
COc1cc(Cc2cnc(N)nc2N)cc(OC)c1OC,,30.4% [at 42.5 µM] (inactive)
CC1=CC(=O)NS(=O)(=O)O1,inactive,
CCCCCC1=CCCC1=O,,-1.53% (inactive)
CCCCCCCCC/C=C/CC1CC(=O)OC1=O (stereo not given),inactive,
OCCOCCN1CCN(C2=Nc3ccccc3Sc3ccccc32)CC1,,-7.8% [at 42.5 µM] (inactive)
NNc1nncc2ccccc12,inactive,
CCc1ccc(CCOc2ccc(CC3SC(=O)NC3=O)cc2)nc1 (stereo not given),,-19.2% [at 42.5 µM] (inactive)
